Assay results taken from PubChem BioAssay (NCATS).
Results filed as inconclusive are left out. Activity calls are given as the source filed them. Calls follow the shape of the dose curve; as a rule, active = well fitted inhibition curve with a large enough effect; inconclusive = small, poorly fitted or top-dose-only effect; inactive = no such curve, though single readings can be large or run the other way.

target: Cytochrome P450 2C9 (Homo sapiens) (UniProt P11712); assay: qHTS Assay for Inhibitors and Substrates of Cytochrome P450 2C9 (AID 883); conditions: recombinant CYP2C9, luciferin-H luminescence, 60 min; series mostly up to 57.1 µM; also: nearly all actives have a fitted effect of over 60% in size
Procedure: NIH Molecular Libraries Screening Centers Network [MLSCN] NIH Chemical Genomics Center [NCGC] MLSCN Grant: None NCGC Assay Overview: The P450 gene superfamily is involved in the metabolism and clearance of xenobiotics. This assay used human CYP2C9 to measure the hydroxylation of deoxyluciferin (Luciferin-H; P450 Glo-Buffer) to luciferin. The luciferin is then measured by luminescence after the addition of a luciferase detection reagent. Luciferin-H concentration in the assay was equal to its Michaelis constant KM for CYP2C9. Inhibitors and some substrates limit the production of luciferin, and decrease measured luminescence.
NCGC Assay Protocol Summary: Two uL of enzyme and substrate mix (final concentrations: 10nM CYP2C9, 100uM Luciferin-H, 25mM KPO4) were dispensed into a white, solid bottom 1536-well microtiter plate. 23nL of compound was transferred by a pin tool. The plate was incubated at 37C for 10 min. Two uL of an NADPH regeneration solution (Promega supplied reagent) was dispensed and the reaction was allowed to continue for 60 min at 37C. Then the reaction was stopped by reconstituted P450 Glo-Buffer. After another 20 min of incubation the plate was read on the ViewLux (Perkin Elmer) at 60 sec exposure and 2x2 binning. This protocol was carried out with Promega-Glo reagents and further information can be found at http://www.promega.com/tbs/tb325/tb325.pdf. Data were normalized to the to AC100 inhibition (57uM sulphaphenazole). Keywords: P450, CYP2C9, Luciferase, MLSMR, MLSCN, NIH Roadmap, qHTS, NCGC
% is scaled to controls: 0 for no effect and ±100 for the full control effect; potency is read from the fitted curve at half-maximal effect.

Sequence of Cytochrome P450 2C9 (Homo sapiens) (P11712 whole entry, looked up): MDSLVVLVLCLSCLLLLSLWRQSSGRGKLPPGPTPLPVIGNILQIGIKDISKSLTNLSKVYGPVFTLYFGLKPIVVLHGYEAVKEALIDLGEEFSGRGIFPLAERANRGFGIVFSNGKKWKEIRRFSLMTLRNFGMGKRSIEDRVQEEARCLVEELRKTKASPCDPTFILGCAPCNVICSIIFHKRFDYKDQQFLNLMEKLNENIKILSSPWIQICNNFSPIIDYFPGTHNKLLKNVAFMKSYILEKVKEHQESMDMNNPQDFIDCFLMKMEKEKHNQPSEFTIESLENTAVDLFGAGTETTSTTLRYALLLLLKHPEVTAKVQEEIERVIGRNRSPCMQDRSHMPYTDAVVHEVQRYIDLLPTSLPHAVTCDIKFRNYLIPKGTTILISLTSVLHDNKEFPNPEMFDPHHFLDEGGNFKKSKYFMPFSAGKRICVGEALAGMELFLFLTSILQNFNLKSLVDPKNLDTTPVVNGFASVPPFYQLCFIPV

Structure (SMILES)	activity change, negative = inhibition	Potency
CN(C)C(=O)c1ccc(-c2nc(N(C)C)c3ccccc3n2)cc1	29.4% [at 2.29 µM] (inactive)	
CN1C(=O)CC[C@@H]1c1cccnc1		inactive
FC(F)(F)c1cc(CN2CC[C@@]3(CCCNC3)C2)cc(C(F)(F)F)c1		inactive
COCC(=O)N1CCC2(CC1)CN(C(=O)Nc1ccccc1)C2		1580 nM (active)
CN1CCN(c2ncncc2-c2ccc(N(C)C)cc2)CC1	36.5% [at 2.29 µM] (inactive)	
O=C(c1cc(C(F)(F)F)cc(C(F)(F)F)c1)N1CCC2(CC1)CCN(c1ncccn1)CC2		inactive
COc1c(-c2ccc(O)c(O)c2)oc2cc(O)cc(O)c2c1=O		inactive
CC(=O)NCCNc1nc(-c2ccccc2C)nc2ccccc12	46.4% [at 2.29 µM] (inactive)	
O=C(Nc1cccc(F)c1)N1CC2(CCN(C(=O)c3cc(C(F)(F)F)cc(C(F)(F)F)c3)CC2)C1		inactive
O=C(c1ccco1)N1CCC2(CCCN(c3ccncc3)C2)CC1		inactive
COc1ccc2[nH]cc(CCNc3ncnc4ccc(-c5ccc(C(=O)N(C)C)cc5)cc34)c2c1		251 nM (active)
COc1ccc(Oc2ncc3nc(-c4cccs4)c(=O)n(C)c3n2)cc1		3160 nM (active)
O=C(C1CCCCC1)N1CC(=O)N2CCc3ccccc3[C@@H]2C1		inactive
O=c1c(-c2cc(F)cc(F)c2)nc2cncnc2n1C1CC1		inactive
COc1cccc(Cn2c(=O)cnc3cnc(Oc4cccc(Cl)c4)nc32)c1		3980 nM (active)
COc1ccccc1CCn1c(=O)c(-c2cn(C)c3ccccc23)nc2cncnc21		316 nM (active)
COc1cccc(Cn2c(=O)c(-c3cccs3)nc3cncnc32)c1		2510 nM (active)
CS(=O)(=O)c1ccc(Cn2c3c(c4cc(F)cc(F)c42)CCC[C@H]3CC(=O)O)cc1		inactive
CC1(C)Oc2ccc(C#N)cc2[C@H](N2CCCC2=O)[C@H]1O		inactive
Cc1cnc(CNc2ccnc(-c3cccnc3)n2)cn1	21.5% [at 2.29 µM] (inactive)	

Structure (SMILES)	activity change, negative = inhibition	Potency
Cn1cccc1C(=O)N1CCC2(CCCN(c3cccc(-c4ccccc4)c3)C2)CC1		3980 nM (active)
CN(C)c1nc(-c2ccccc2C(F)(F)F)nc2ccccc12	37.2% [at 2.29 µM] (inactive)	
O=C(c1cccc(F)c1)N1CCC2(CCCN(C(c3ccccc3)c3ccccc3)C2)CC1		3160 nM (active)
Cn1cccc1C(=O)N1CCC2(CC1)CN(c1cccc(-c3ccccc3)c1)C2		inactive
C[C@@]12CCC(=O)C=C1CC[C@@H]1[C@@H]2[C@H](O)C[C@]2(C)[C@@H]1CC[C@]2(O)C(=O)CO		inactive
COc1cccc(Cn2c(=O)c(-c3cc(F)cc(F)c3)nc3cnc(N4CCNCC4)nc32)c1		7940 nM (active)
Cc1cccc(CNc2ccnc(-c3ccccc3CN(C)C)n2)c1	13.9% [at 2.29 µM] (inactive)	
COCCn1c(=O)c(-c2ccc(OC)cc2)nc2cnc(Oc3cccc(Cl)c3)nc21		631 nM (active)
O=c1c(-c2cccc(Cl)c2)nc2cncnc2n1Cc1ccccc1Cl		3980 nM (active)
COc1c2ccoc2nc2c(OC)c(OC[C@H](O)C(C)(C)O)ccc12		inactive
O=C(O)/C=C\c1ccc(O)c(O)c1		inactive
COc1cccc(Cn2c(=O)c(-c3cccs3)nc3cnc(N4CCN(C)CC4)nc32)c1		inactive
COc1cccc(-c2cncnc2NCCc2cnc[nH]2)c1		251 nM (active)
COc1cc2c3cc1Oc1c(OC)c(OC)cc4c1[C@@H](Cc1ccc(O)c(c1)Oc1ccc(cc1)C[C@@H]3N(C)CC2)N(C)CC4		inactive
Cn1cccc1C(=O)N1CCC2(CCCN(c3ncccn3)C2)CC1		inactive
O=C(c1cc(C(F)(F)F)cc(C(F)(F)F)c1)N1CCC2(CC1)CN(c1ccncc1)C2		3980 nM (active)
CS(=O)(=O)N1CCC2(CC1)CN(c1ccc(-c3ccccc3)cc1)C2		inactive
Cc1c(CC(C)(C)C(=O)O)n(Cc2ccc(Cl)cc2)c2ccc(F)cc12		501 nM (active)
CS(=O)(=O)Nc1cccc(-c2cc(NCc3cccs3)ncn2)c1	35.3% [at 2.29 µM] (inactive)	
COc1ccc2[nH]cc(CCNc3ncncc3-c3ccc(C(=O)N(C)C)cc3)c2c1		398 nM (active)
